Reference: PubChem BioAssay AID687014 (The Scripps Research Institute Molecular Screening Center, 2013)
Among all 370,000 compounds or so, about 6,800 (1.8%) were called active.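 How the source made its calls: active means activation above a cutoff set at the mean of all screened compounds plus 3 SD (cut at about 10% in these data); inactive means the rest.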 The list comes from a sample in which actives are over-represented; it also holds similar structures and randomly drawn compounds.

Each molecule was assayed on Nuclear hormone receptor DAF-12 (Heterodera glycines), GAL4 fusion (assay: H. glycines DAF-12 receptor agonists, primary screen, cell-based, luminescence, HEK293, GAL4 fusion, UAS-luciferase (AID 687014;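 further: 0% = DMSO wells and 100% = sodium butyrate wells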)). Details: HEK293 GAL4-hgDAF12 UAS-luciferase reporter, agonist luminescence; at 6.8 µM; stronger effect = higher value; normalized to butyrate control.
In the case of `C=CCn1cc(C(=O)NCc2ccc(Cl)cc2)c(=O)c2cc(S(=O)(=O)N(CC)CC)ccc21`, the activation is reported as 0.3% (inactive).
For `Nc1ccc2c(c1)C(O)c1ccc(Cl)cc1-2` (configuration not stated), the activation was 2.17% (inactive).
In the case of `COc1ccc(Nc2nc(-c3ccccc3)cs2)cc1`, the activation is reported as 22.4% (active).
In the case of `O=C(c1cc(-c2ccccc2O)on1)N1CCCC1`, the activation is reported as 13.1% (active).
In the case of `CN(c1ccc(O)cc1)c1nc(-c2cccnc2)cs1`, the activation is reported as 11% (active).
With `O=C(Nc1cccc(C(=O)O)c1)/C(=C\c1ccccc1)NC(=O)c1ccc(Br)o1` the activation was 1.1% (inactive).
In the case of `CCCCNc1cccc2c1S(=O)(=O)N[C@@H](C)CO2`, the activation is reported as 0.24% (inactive).
`N#Cc1ccc(OC[C@@H](O)CN2CCC(C(O)(c3ccccc3)c3ccccc3)CC2)c(F)c1` was tested, and the activation was -0.04% (inactive).
For `CC(=NNC(=S)N1CCCCCC1)c1ccccn1`, the activation was 2.43% (inactive).
In the case of `N[C@@H](Cc1ccccc1)C(=O)N1CCC[C@@H]1C(=O)N1CCC2CCN(S(=O)(=O)c3ccccc3)CC21` (some centres not stated), the activation is reported as 2.75% (inactive).
For `Cc1c(Cl)cccc1NC(=S)NCC(O)c1ccccc1` (configuration not stated), the activation was 0.77% (inactive).
`c1ccc(-c2c[nH]c(-c3ccccc3)c2)cc1` was tested, and the activation was 11.8% (active).
In the case of `N/C(=N\OC(=O)CCC1CCCCC1)c1ccccn1`, the activation is reported as 14.7% (active).
With `O=C(CN1CCN(c2ccc(O)cc2)CC1)Nc1ccc(-c2ccccc2)cc1` the activation was 0.81% (inactive).
`COc1ccc(-n2c(SCC(=O)Nc3ccc(C)c(Cl)c3)nc3ccccc3c2=O)cc1` was tested, and the activation was -4.03% (inactive).
In the case of `O=C1C2C3C=CC(C4CC34)C2C(=O)N1/N=C/c1ccc(-c2ccccc2[N+](=O)[O-])o1` (configuration not stated), the activation is reported as -3.65% (inactive).
`O=C(OCc1cc(=O)n2ccsc2n1)C1(c2ccc(Cl)cc2)CC1` was tested, and the activation was -1.52% (inactive).
With `Cc1ccsc1C(=O)NC1CCCCC1C` (configuration not stated) the activation was -0.72% (inactive).
In the case of `CC(C)(C)OC(=O)NCc1cc(F)ccc1/C=C/S(=O)(=O)NCCc1ccccc1`, the activation is reported as 0.64% (inactive).
For `COc1ccccc1N(CC(=O)N/N=C(\C)c1ccccc1O)S(=O)(=O)c1ccc(C)cc1`, the activation was -1.9% (inactive).
With `COc1ccc(S(=O)(=O)N2CCCC2CNC(=O)C(=O)NC2CC2)cc1` (configuration not stated) the activation was 0.71% (inactive).
With `CCN(CC)C(=O)CC[C@H]1CC[C@]2(CCCN(Cc3ccc(Cl)cc3)C2)O1` the activation was -2.24% (inactive).
In the case of `COc1cccc(NC(=O)CN(C)C(=O)CSC(=S)N2CCCC2)c1`, the activation is reported as 2.56% (inactive).
In the case of `O=C(NC1CCC1)c1ccc(C#CC2CC2)cn1`, the activation is reported as 14.1% (active).
`COCc1cc(N2CCN(C(=O)OC(C)(C)C)C[C@@H]2C)ccc1N1CCN(Cc2ccccc2)[C@H](C)C1` was tested, and the activation was 4.83% (inactive).
`COc1ccc(CNC(=O)COC(=O)c2sccc2C)cc1OC` was tested, and the activation was 0.76% (inactive).
With `CC1CCN(C(=O)CCNC(=O)c2ccccc2)CC1` the activation was 2.11% (inactive).
With `COc1ccccc1/C=N/N1CCN(Cc2ccccc2Cl)CC1` the activation was 3.82% (inactive).
With `Cn1c(SCc2c(F)cccc2Cl)nnc1-c1cnccn1` the activation was 8.5% (inactive).
For `CCC(c1ccc(NC(=O)OC(C)(C)C)cc1)c1cc(OC)cc(OC)c1` (configuration not stated), the activation was -1.91% (inactive).
With `CC1CCN(C(=O)c2ncn3c2C(=O)N[C@@H](C)C3)CC1` the activation was 0.1% (inactive).
In the case of `Cc1occc1C(=O)Nc1cccc(Cn2cccn2)c1`, the activation is reported as 0.48% (inactive).
In the case of `NC(=O)Cc1ccc2sc(-c3ccccc3)nc2c1`, the activation is reported as 16.9% (active).
`COC(=O)Cc1nnn2c1[C@H](C)[C@H](c1ccccc1[N+](=O)[O-])OCC2` was tested, and the activation was -0.34% (inactive).
In the case of `Cc1ccc(C(=O)C2CCN(CC(=O)NCCC(C)C)CC2)cc1`, the activation is reported as -0.75% (inactive).
For `Cn1cnc(C(F)(F)F)c1-c1ccc([N+](=O)[O-])cc1`, the activation was 0.97% (inactive).
With `O=C(CCc1nnc(CCCCc2ccccc2)o1)NC(c1cccnc1)C(F)(F)F` (configuration not stated) the activation was 1.64% (inactive).
`O=[N+]([O-])c1ccc2c(c1)Nc1nc3ccccc3nc1N2` was tested, and the activation was 27.2% (active).
For `Cc1ccc(-n2cc3ccc([N+](=O)[O-])cc3n2)cc1`, the activation was 17.1% (active).
In the case of `O=C(NNC(=O)c1csc(-c2cccnc2)n1)Nc1ccc(Cl)cc1`, the activation is reported as -2.54% (inactive).
In the case of `C=CCOC/C=C/C#CCN(CC=C)Cc1ccc(OC)cc1OC`, the activation is reported as 5.3% (inactive).
In the case of `C[C@H]1[C@H](NC(=O)c2cccc(N(C)C)c2)CC[C@@]23CCCN2C(=O)CCC[C@@H]13`, the activation is reported as 4.78% (inactive).
For `O=C(c1cnn(-c2ccc(Cl)cc2)c1)c1ccccc1O`, the activation was 18.6% (active).
With `Fc1cccc(Cl)c1CSc1ccc(-c2ccco2)nn1` the activation was 10.6% (active).
For `O=C(Nc1cc(F)cc(F)c1)OC1CCC12CCC(c1ccccc1)CC2` (configuration not stated), the activation was 2.34% (inactive).
For `COC(=O)C[C@@H]1C=C[C@@H](NC(=O)c2ccc3c(c2)OCO3)[C@@H](CO)O1`, the activation was -0.93% (inactive).
`O=C(NCCc1c[nH]c2ccccc12)c1cc2ccccc2oc1=O` was tested, and the activation was 14.6% (active).
For `COC(=O)C1CN(CCc2ccccc2)CCS(=O)(=O)N1Cc1cccc(Cl)c1` (configuration not stated), the activation was -0.51% (inactive).
`CCS(=O)(=O)N1Cc2ccccc2CC1C(=O)Nc1nc2ccc(F)cc2s1` (configuration not stated) was tested, and the activation was 10.2% (inactive).
With `CCc1ccc(C2=CC(=O)CC(C)(C)C2=O)cc1` the activation was -0.49% (inactive).
With `CCS(=O)(=O)c1ccc(-c2cccc(NC(=O)c3ccc(Br)o3)c2)nn1` the activation was 3.52% (inactive).
`CCOC(=O)CNC(=O)N(C)[C@H]1C[C@H]2c3[nH]c4c(-c5ccc6c(c5)OCO6)cccc4c3CCN2C(=O)[C@H]1[C@H](C)O` was tested, and the activation was -1.8% (inactive).
In the case of `C=CCNc1cnn(-c2ccc(C)cc2)c(=O)c1Cl`, the activation is reported as 12.7% (active).
With `NN=C(NN=Cc1ccccc1)c1ccccc1` the activation was 10.3% (inactive).
With `Cc1sc2ncnc(N3CCC(C(=O)NNC(=O)c4ccc(F)cc4)CC3)c2c1C` the activation was -1.73% (inactive).
`O=C(CN1C(=O)c2ccccc2S1(=O)=O)N1CCc2ccccc21` was tested, and the activation was -10.8% (inactive).
`COC(=O)[C@]12C[C@H](CC(=O)NCCc3ccccc3OC)C(=O)N(Cc3ccco3)C1=C[C@H](C(C)C)O[C@@H]2C1CC1` was tested, and the activation was 1.21% (inactive).
With `Cc1ccnc(Nc2nc3ccccc3s2)n1` the activation was 21.9% (active).
For `O=C(Cn1nnc(-c2ccccc2)n1)NC(=O)NC1CCCC1`, the activation was 4.87% (inactive).
`Fc1cnc(N2CCOCC2)nc1NCc1ccccc1` was tested, and the activation was -0.76% (inactive).
In the case of `COc1ccc(OC)c(/C=C/C(=O)c2ccc3c(c2)OCO3)c1`, the activation is reported as -2.94% (inactive).
For `O=C(c1cc(COc2cccc(C(F)(F)F)c2)on1)N1CCSCC1`, the activation was -1.54% (inactive).
